Reference: PubChem BioAssay AID1159580 (chemical genetic matrix, 2015)
Where “and” joins values, the source holds several entries; their conditions need not be identical. Equal entries are not always repeated. Among all 5,500 compounds or so, about 2,000 (36%) were called active. Another 18% or so got no clear call; they are omitted. Cut-off read from the data, not from the text of the source: active = normalized growth mostly below about 0.91 (no sharp cut-off); inconclusive = no clear call, values can overlap the other calls; inactive = mostly above about 0.92. The list shows a part of the results.

Test: chemical genetic growth profiling, strain panel (AID 1159580);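 note: tested at 20 µM; growth read once vehicle control cultures reached saturation at 30 °C; 1 = growth at the plate median or of vehicle wells; lower values mean less growth of the strain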
Settings: S. cerevisiae deletion strains, growth OD

Measured: normalized growth

C[N+](C)(C)CC(O)CC(=O)O (stereo unspecified)
inactive: locus YAL013W, strain DEP1, stronger effect = lower value 1.02 | locus YAL021C, strain ccr4, stronger effect = lower value 1.01 | locus YAL026C, strain drs2, stronger effect = lower value 0.982 | locus YAL030W, strain snc1, stronger effect = lower value 0.982 | locus YBL061C, strain skt5, stronger effect = lower value 0.977 | locus YBR009C, strain hhf1, stronger effect = lower value 1 | locus YBR021W, strain FUR4, stronger effect = lower value 0.992 | locus YBR023C, strain chs3, stronger effect = lower value 0.985 | locus YBR171W, strain sec66, stronger effect = lower value 0.981 | locus YBR229C, strain ROT2, stronger effect = lower value 1 | locus YBR231C, strain swc5, stronger effect = lower value 0.974 | locus YBR279W, strain paf1, stronger effect = lower value 0.998 | locus YCL011C, strain gbp2, stronger effect = lower value 0.978 | locus YCL016C, strain dcc1, stronger effect = lower value 0.96 | locus YCL029C, strain bik1, stronger effect = lower value 1 | locus YCL069W, strain vba3, stronger effect = lower value 0.981 | locus YCR088W, strain abp1, stronger effect = lower value 0.986 | locus YDL005C, strain med2, stronger effect = lower value 0.98 | locus YDL035C, strain GPR1, stronger effect = lower value 1.02 | locus YDL040C, strain nat1, stronger effect = lower value 0.982 | locus YDL074C, strain BRE1, stronger effect = lower value 1.01 | locus YDL101C, strain DUN1, stronger effect = lower value 1 | locus YDL134C, strain PPH21, stronger effect = lower value 1.01 | locus YDL185W, strain tfp1, stronger effect = lower value 0.996 | locus YDL192W, strain arf1, stronger effect = lower value 0.997 | locus YDR001C, strain nth1, stronger effect = lower value 0.975 | locus YDR069C, strain doa4, stronger effect = lower value 1.01 | locus YDR101C, strain arx1, stronger effect = lower value 0.983 | locus YDR137W, strain rgp1, stronger effect = lower value 0.972 | locus YDR150W, strain NUM1, stronger effect = lower value 1.01 | locus YDR159W, strain sac3, stronger effect = lower value 1.02 | locus YDR162C, strain NBP2, stronger effect = lower value 1 | locus YDR195W, strain ref2 0.96 | locus YDR297W, strain sur2, stronger effect = lower value 0.998 | locus YDR318W, strain mcm21, stronger effect = lower value 0.999 | locus YDR334W, strain swr1, stronger effect = lower value 0.969 | locus YDR335W, strain msn5, stronger effect = lower value 0.971 | locus YDR388W, stronger effect = lower value 1.01 | locus YDR392W, strain spt3, stronger effect = lower value 0.973 | locus YDR502C, strain sam2, stronger effect = lower value 1.02 | locus YEL003W, strain gim4, stronger effect = lower value 0.986 | locus YEL037C, strain rad23, stronger effect = lower value 0.969 | locus YEL061C, strain CIN8 (second series), stronger effect = lower value 0.981 | locus YEL061C, strain CIN8, stronger effect = lower value 1 | locus YER015W, strain faa2, stronger effect = lower value 0.977 | locus YER016W, strain bim1, stronger effect = lower value 0.965 | locus YER110C, stronger effect = lower value 0.991 | locus YER111C, strain swi4, stronger effect = lower value 0.96 | locus YER155C, strain BEM2 (second series), stronger effect = lower value 0.965 | locus YER155C, strain BEM2, stronger effect = lower value 0.995 | locus YER167W, strain BCK2, stronger effect = lower value 0.995 | locus YFR010W, strain ubp6, stronger effect = lower value 1 | locus YGL078C, strain dbp3, stronger effect = lower value 1 | locus YGL086W, strain mad1, stronger effect = lower value 0.998 | locus YGL167C, strain pmr1, stronger effect = lower value 0.98 | locus YGL173C, strain kem1, stronger effect = lower value 0.968 | locus YGL227W, strain vid30, stronger effect = lower value 0.985 | locus YGL240W, strain doc1, stronger effect = lower value 0.998 | locus YGL248W, strain PDE1, stronger effect = lower value 1 | locus YGL253W, strain hxk2, stronger effect = lower value 0.957 | locus YGR078C, strain PAC10, stronger effect = lower value 1 | locus YGR135W, strain pre9, stronger effect = lower value 0.994 | locus YGR229C, strain SMI1, stronger effect = lower value 1.02 | locus YGR252W, strain gcn5, stronger effect = lower value 1 | locus YHR013C, strain ard1, stronger effect = lower value 0.95 | locus YHR027C, strain rpn1, stronger effect = lower value 0.984 | locus YHR030C, strain SLT2, stronger effect = lower value 1 and 0.979 | locus YHR079C, strain IRE1 (second series), stronger effect = lower value 0.999 | locus YHR079C, strain IRE1, stronger effect = lower value 0.976 | locus YHR094C, strain hxt1, stronger effect = lower value 0.996 | locus YHR129C, strain ARP1, stronger effect = lower value 0.999 | locus YHR142W, strain chs7, stronger effect = lower value 0.968 | locus YHR200W, strain rpn10, stronger effect = lower value 1 | locus YIL066C, strain RNR3, stronger effect = lower value 1.02 | locus YIL073C, strain SPO22, stronger effect = lower value 1.04 | locus YIL125W, strain kgd1, stronger effect = lower value 1 | locus YIR030C, strain dcg1, stronger effect = lower value 0.998 | locus YJL092W, strain hpr5, stronger effect = lower value 0.984 | locus YJL095W, strain BCK1 (second series), stronger effect = lower value 0.974 | locus YJL095W, strain BCK1, stronger effect = lower value 1 and 0.989 | locus YJL115W, strain asf1, stronger effect = lower value 0.977 | locus YJL129C, strain trk1, stronger effect = lower value 0.983 | locus YJL134W, strain LCB3, stronger effect = lower value 1 | locus YJL154C, strain vps35, stronger effect = lower value 0.975 | locus YJL164C, strain tpk1, stronger effect = lower value 0.989 | locus YJL166W, strain qcr8, stronger effect = lower value 1.02 | locus YJL168C, strain set2, stronger effect = lower value 0.997 | locus YJL187C, strain SWE1 (second series), stronger effect = lower value 1.01 | locus YJR043C, strain POL32, stronger effect = lower value 1 | locus YJR066W, strain TOR1, stronger effect = lower value 0.929 | locus YJR075W, strain HOC1, stronger effect = lower value 1.01
